Compound activity deposited in PubChem by National Center for Advancing Translational Sciences (NCATS).
TGFb SMAD3 inh = inhibitors of TGF-b signaling | 1.2% of 410,000 active | Potency, µM (highest dose often 46.1 µM), inactives show top-dose activity, negative = inhibition, actives largely listed as inhibitors | HepG2 CAGA-GFP TGF-b/SMAD3 reporter, GFP fluorescence, 18 h; TGF-beta stimulated, 500 pg/mL final | AID 588855; note: % is set by controls: 0 for no effect and ±100 for the full control effect; nearly all actives have a fitted effect of over 65% in size
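Inhibition of TGF-beta-driven CAGA-GFP reporter expression in HEPG2 cells is measured by cellular GFP fluorescence after 18 h stimulation with 500 pg/mL recombinant TGF-beta in 1% FBS medium at 37 degrees C.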
HT1080-NT tox = kills 2HG-producing HT-1080-NT fibrosarcoma cells; AID 686970; 1.6% of 360,000 active; HT-1080-NT fibrosarcoma viability, CellTiter-Glo ATP luminescence, 48 h; Potency, µM (top dose mostly 46.1 µM), inactives show at the highest dose activity, negative = less viability, actives largely listed as cytotoxic;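 note: NT is the 2HG producing partner of a matched IDH1 knockdown line; 0% = DMSO-treated cells and -100% = media-only wells without cells; nearly all actives have a fitted effect of over 55% in size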
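HT-1080-NT; 750 cells/well; 5% FBS RPMI; 48 h compound, 37 degrees C; CellTiter-Glo luminescence; curve fitting and curve-class assignment.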
KB-3-1 cytotox = KB-3-1 parental cell cytotoxicity. KB-3-1 viability, CellTiter-Glo ATP luminescence, 72 h. 1.4% of 400,000 active. Potency, µM (series often up to 46.1 µM), actives largely listed as cytotoxic; note: % is set by controls: 0 for no effect and ±100 for the full control effect; nearly all actives have a fitted effect of over 60% in size
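KB-3-1 cells, DMEM (no phenol red) + 10% FBS; compound by pin transfer, 72 h, 37 °C. Readout: CellTiter-Glo luminescence after 10 min. Data normalized, curve-fitted.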
HT1080 IDH1KD tx = toxicity to HT-1080 IDH1 knockdown cells (counter line) | 2% of 360,000 active | Potency, µM (series often up to 46.1 µM), for inactives: at the top dose activity, negative = toxicity, actives largely listed as cytotoxic | AID 686971 | HT-1080 IDH1 knockdown viability, ATP luminescence, 48 h;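 note: 0% = DMSO wells and -100% = cell-free medium wells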
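In this qHTS, HT-1080 cells depleted of IDH1 are exposed for 48 h at 37 °C to compound titrations. Toxicity is scored from CellTiter-Glo luminescence, with DMSO as full viability and medium alone as none.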
KB-V1 MDR tox = kills drug-selected multidrug resistant KB-V1 cells; KB-V1 MDR cells viability, CellTiter-Glo, 72 h; Potency, µM (doses to about 46.1 µM), actives largely listed as cytotoxic; 3.4% of 400,000 active; AID 1347076; note: % is set by controls: 0 for no effect and ±100 for the full control effect; nearly all actives have a fitted effect of over 60% in size
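Compound-treated KB-V1 multidrug-resistant cells, 72 h, 37 degrees C; viability by CellTiter-Glo. Fitted qHTS curves give the values.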
HepG2 tox = HepG2 cytotoxicity, counter-screen for TGF-b inhibitors. HepG2 CAGA-GFP viability, ATP luminescence, 18 h. Potency, µM (titrated, usually from 46.1 µM), for the others: top-dose activity change, negative = cytotoxicity, actives largely listed as cytotoxic. 0.76% of 410,000 active
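HepG2 CAGA-GFP cells (1000/well, DMEM with 1% FBS) received compound, then TGF-beta at 500 pg/mL final, and were incubated 18 hours at 37 degrees C. Viability was read by CellTiter-Glo luminescence. Media-only wells were set as complete cell-killing and DMSO as no toxicity.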
An asterisk follows results filed as active; i = inactive; ? = inconclusive; / = not tested or not shown; [ ] = another dose, or the depositor's remark. Sampled rows, rich in hits. Any-hit rate of the full collection: about 6.6%. Calls come from the whole dose curve; as a rule, active = well fitted curve in the direction sought with a large enough effect; inconclusive = small, poorly fitted or top-dose-only effect, or another doubt; inactive = no such curve, though single readings can be large; an effect the other way counts as inactive or inconclusive. Potency is the fitted concentration of half-maximal effect.

SMILES	TGFb SMAD3 inh	HT1080-NT tox	KB-3-1 cytotox	HT1080 IDH1KD tx	KB-V1 MDR tox	HepG2 tox
Nc1c(C(=O)Nc2ccc3c(c2)OCCO3)nnn1Cc1cccc(Cl)c1	0.9%	?	16.4µM*	?	i	2.2%
Cc1ccc(-n2[nH]c(C)c(C=Nc3cc(C)ccn3)c2=O)cc1	-4.0%	10.3µM*	?	23.1µM*	?	-76.5%
C/C=C/C(=O)[C@@H](C)[C@@H](/C=C/C[Si](C)(C)C)C(C)C	-2.3%	/	/	/	/	11.2%
NS(=O)(=O)c1cccc(NC(=O)CSc2nn(-c3ccccc3)c(=S)s2)c1	-9.4%	-17.5%	i	-17.6%	i	-8.4%
CCOC(=O)COc1ccc2ccccc2c1/C=C/[N+](=O)[O-]	5.01µM*	7.31µM*	18.4µM*	4.11µM*	?	5.62µM*
COc1ccccc1NC(=O)CN(Cc1ccco1)C(=O)c1cncc(Br)c1	-20.0%	0.0%	i	-6.7%	?	4.2%
CCOC(=O)c1c(C)c(C(=O)OCC)n(C)c1C	6.6%	15.6%	i	8.0%	i	-9.3%
N#Cc1ccc(NS(=O)(=O)c2ccc(-c3cnc(C4CC4)o3)cc2)cc1	?	/	i	/	i	-27.5%
CCCCc1nc(NCCNC(=O)c2ccco2)c(C#N)c2c1CSC(C)(C)C2	-39.3%	-2.0%	i	-2.8%	2.31µM*	-13.2%
Cc1ccc(F)cc1-c1cc2nc(NCCCN(C)C)n(C)c(=O)c2s1	?	20.6µM*	i	14.6µM*	i	-72.2%
COc1ccc(C)cc1-n1c(-c2ccc(Cl)cc2)cc2c1CC(C)(C)CC2=O	0.3%	/	i	/	i	-14.6%
O=C(Nc1ccc(Cn2nnc3ccccc32)cc1)c1ccco1	-11.7%	?	16.4µM*	?	16.4µM*	-19.5%
Cc1c2cnn(CC(=O)NCCc3ccccc3)c(=O)c2c(C)n1Cc1ccccc1	-30.1%	/	i	/	i	-69.9%
O=C(NCCc1ccc2c(c1)OCCO2)c1ccc(F)cc1	-15.8%	-10.1%	i	-23.5%	23.1µM*	-14.1%
Cc1cccc(NC(=O)CN(C)CC(=O)NC(c2ccccc2)c2ccccc2)c1C	?	-1.4%	i	0.6%	3.26µM*	-13.0%
CCCCOc1ccc(C(=O)N(Cc2ccc(N(C)C)cc2)Cc2ccco2)cc1	/	/	/	/	/	-23.4%
Clc1ccc2[nH]cc(-c3nnnn3-c3ccccc3)c2c1	?	?	18.4µM*	?	16.4µM*	-11.7%
O=C(/C=C/c1cccs1)Nc1ccc(Br)cn1	?	0.116µM*	1.3µM*	0.184µM*	0.366µM*	18.6%
O=C(N/N=C/c1ccccc1Cl)c1n[nH]c2c1CCCC2	4.5%	3.4%	?	2.3%	i	-32.6%
Cc1c(C(C)NC(=O)c2cc(COc3cccc4cnccc34)on2)cnn1C (configuration not stated)	-10.2%	-12.0%	20.6µM*	-13.4%	?	-22.3%
COc1ccc(-c2cc([C@H]3[C@H]4C=CC[C@@H](C)[C@@H]4C(=O)N3Cc3ccccc3)ccc2F)cc1OC	?	-25.8%	16.4µM*	-20.1%	?	-2.6%
CC(C)CCNc1ncnc2c1nnn2Cc1ccccc1Cl	-9.2%	3.3%	i	3.4%	13µM*	-4.8%
O=C(CSc1nnc(-c2ccco2)n1Cc1ccccc1)c1ccccc1	1.6%	10.4%	i	1.1%	i	0.0%
COc1cc(C2c3c(-c4ccccc4O)n[nH]c3C(=O)N2CCO)ccc1OCc1ccccc1 (configuration not stated)	-25.4%	/	i	/	i	-18.3%
Cc1ncoc1C(=O)NC1CCCc2c1cnn2-c1ccc(C(C)(C)C)cc1 (configuration not stated)	?	?	18.4µM*	?	i	-28.3%
SMILES	TGFb SMAD3 inh	HT1080-NT tox	KB-3-1 cytotox	HT1080 IDH1KD tx	KB-V1 MDR tox	HepG2 tox
CCc1nc2ccccc2n2c(-c3ccccc3)c3c(=O)n(C)c(=O)n(C)c3c12	-9.1%	/	?	/	i	-5.4%
O=C(/C=C/Sc1ccccc1)c1ccc(Cl)cc1	8.91µM*	?	i	7.94µM*	i	11.2µM*
Cc1cccc(Cn2cnc3c(cnn3C(C)(C)C)c2=O)c1	?	/	/	/	/	-65.9%
O=C(NCCc1nc2ccccc2n1CCO)C1CCCCC1	/	/	?	/	i	/
CC1CCCCN1C(=O)CSc1nnc(-c2cccnc2)n1C1CCCCC1 (configuration not stated)	0.6%	11.8%	i	4.5%	14.6µM*	0.2%
O=[N+]([O-])c1nn(-c2ccc3c(c2)OCCO3)n(O)c1=NC1CCCC1	-2.3%	-0.9%	i	-0.9%	i	-8.7%
COc1ccc(CC(N)c2csc(Nc3cnccn3)n2)cc1 (configuration not stated)	1.2%	-12.6%	i	-28.9%	i	-14.4%
CC(C)c1ccc(CNCCSc2nnnn2-c2ccccc2)cc1	-49.9%	/	i	/	i	-23.3%
COc1ccc(CCNC(=S)Nc2ccc(C(C)C)cc2)cc1	15.8µM*	-21.1%	?	-5.7%	23.1µM*	-71.7%
CCCCC(CC)CNC(=O)CN1C(=O)CSc2ccc(S(=O)(=O)N3CCOCC3)cc21 (configuration not stated)	?	/	/	/	/	-16.7%
COc1ccc(C(=O)Oc2cc3c4c(c2)C(C)=CC(C)(C)N4C(=O)C3=O)cc1OC	1.6%	-0.2%	i	-4.3%	i	-8.0%
CC1CCN(C(=O)CSc2nnc(-c3cccnc3)n2C2CCCCC2)CC1	2.4%	15.3%	i	5.2%	i	-3.8%
O=C1/C(=C\c2ccccc2)CCc2c1[nH]c1ccccc21	-7.6%	7.31µM*	1.3µM*	11.6µM*	?	-6.6%
CCC(C)NCCOCCSc1ccc(Cl)cc1 (configuration not stated)	23.5%	0.3%	i	-14.3%	i	-42.2%
CCN(CC)C(=O)CSc1nc2cc3c(cc2c(=O)n1Cc1ccc(C(=O)NCCc2ccc(OC)c(OC)c2)cc1)OCO3	-1.8%	/	/	/	/	0.6%
O=C(Nc1ccc(C(=O)N2CCCC2)cc1)c1ccccc1Br	0.0%	-6.1%	/	-19.1%	/	-39.4%
CCOC(=O)c1c(C)c(C(=O)Nc2cc(F)ccc2F)c(C)n1C	-20.9%	-27.5%	10.3µM*	?	2.59µM*	-12.2%
